The record followed here is PubChem BioAssay AID463173 (ICCB-Longwood Screening Facility, Harvard Medical School, 2010).

About 4,300 (8.3%) of roughly 52,000 compounds were called active. For the sample, actives were picked, then their nearest neighbours and some compounds at random. Values without a mark were called inactive. Rule as the data show it: active = survival mostly below about 52% (no sharp cut-off); inactive = mostly above about 56%.

The experiment concerns DeltatarO mutant. The experiment in a line: growth inhibition of S. aureus wild type versus tarO mutant, primary screen, teichoic acid synthesis inhibitors, RN4220, OD600 (AID 463173). Conditions: OD600, 18 h, hits give low values, screened at 18.75 µg/mL (by protocol).
Turning to `CCN(CC)C(=O)COc1ccc2ccc(=O)oc2c1`, the survival was 84%.
For `Cc1ccc2nc3c(cc(C#N)c(=O)n3-c3nnc(SCc4ccc(F)cc4)s3)c(=O)n2c1` the value was 72%; for `Nc1c(C(=O)Nc2cccc(Cl)c2)sc2nc3c(cc12)CN(Cc1ccccc1)CC3`, 69%; for `COc1ccc(CNC(=O)CCS(=O)(=O)c2ccc3c(c2)CC(C)N3C(=O)C2CC2)cc1` (stereo unspecified), 95%.
Consider `CCOC(=O)c1cc(NC(=O)c2ccc(F)cc2)c(=O)n2c1oc1ccccc12`, for which the survival was 54%.
The same measure for `Cc1cccc(N(C)S(=O)(=O)c2nnc(NC(=O)C(C)Oc3ccccc3)s2)c1` (stereo unspecified): 54%; for `COc1ccc(C(=O)N2CCC(c3nc4ccccc4s3)CC2)cc1Cl`: 62%.
The same measure for `O=C(Nc1nc2ccc(F)cc2s1)c1nc(S(=O)(=O)Cc2ccccc2F)ncc1Cl`: 80%; for `COc1cc(NC(=O)CCCSc2nc(-c3ccco3)cc(C(F)(F)F)n2)cc(OC)c1OC`: 38% (active); for `N#Cc1ccc(-c2cccnc2)n(CC(=O)N2CCOCC2)c1=O`: 106%.
The same measure for `Cc1cccc(NC(=O)CSc2nc3c(c(=O)[nH]2)CN(Cc2ccc4c(c2)OCO4)CC3)c1C`: 78%.
For `Cc1nc(NC2CCN(Cc3nnnn3Cc3ccc4c(c3)OCO4)CC2)[nH]c(=O)c1C`, the survival was 94%.
Turning to `CCOC(=O)CSc1ncnc2c1c(-c1ccccc1)cn2-c1ccc(OC)cc1`, the survival is 60%.
The same measure for `CC1=C(C(=O)Nc2ccccc2)C(c2ccccc2Cl)n2ncc(C(=O)Nc3cccc(C)c3)c2N1` (stereo unspecified): 88%; for `Cc1ccc(-n2ncc3c(NCCC4=CCCCC4)ncnc32)cc1`: 20% (active); for `COc1ccc2cc3cc(C(=O)NCc4ccc(C)cc4)oc3nc2c1`: 83%.
For `Cc1ccc(-c2cc3c(n2-c2ccc(F)cc2)CC(C)(C)CC3=O)cc1` the value was 98%; for `Cc1cccc(S(=O)(=O)c2cn(Cc3ccccc3)c3cc(N4CCCCC4)c(F)cc3c2=O)c1`, 82%.
For `CCOc1ccc2c(c1)c(=O)c(S(=O)(=O)c1ccc(C)cc1)cn2Cc1ccccc1Cl`, the survival was 82%.
For `COc1ccc(-n2nc(C)c3c(C(F)(F)F)cc(-c4cccnc4)nc32)cc1` the value was 56%; for `Cc1ccc(S(=O)(=O)NCCc2nnc3ccc(SCC(=O)Nc4ccc(F)cc4F)nn23)cc1`, 88%.
Take `Cc1cccc(CCNC(=O)C2CCCN(S(=O)(=O)c3ccc4c(c3)oc(=O)n4C)C2)c1` (stereo unspecified): the survival was 102%.
For `COc1ccccc1N1CCN(C(=O)c2oc3ccccc3c2NC(=O)C(C)Oc2ccccc2)CC1` (stereo unspecified) the value was 69%.
The same measure for `COc1cccc(CN2C(=O)N(c3ccc(C)cc3)C(=O)C2CC(=O)Nc2cc(OC)cc(OC)c2)c1` (stereo unspecified): 144%.
The same measure for `CCc1cccc(C)c1Nc1c(-c2cccs2)nc2ncccn12`: 73%; for `CCCCCCSc1nc(N)c2c3c(sc2n1)CCCC3C` (stereo unspecified): -7% (active); for `COc1cc(OC)cc(C(=O)Nc2ccc3nc(N4CCCCC4)cc(C)c3c2)c1`: 31% (active).
Regarding `COc1ccc(NC(=O)C2CCN(c3nc4ccccc4[nH]3)CC2)cc1OC`, the survival is 66%.
On to `CCCc1cc(=O)n2[nH]c(NCc3c(F)cccc3Cl)nc2n1`, for which the survival was 86%.
For `Cc1ccc(CN(Cc2ccco2)c2cnc(S(C)(=O)=O)nc2C(=O)Nc2ccc(Br)cc2)o1` the value was 105%.
For `Cc1ccc(Nc2c(-c3ccc(N4CCOCC4)cc3)nc3ncccn23)c(C)c1` the value was 80%; for `CCOC(=O)c1c(C)[nH]c(C)c1S(=O)(=O)N1CCCC(C(=O)Nc2ccc(C)c(N(C)C)c2)C1` (stereo unspecified), 88%.
The same measure for `Cc1nc2c(-c3ccccc3)c(C)[nH]n2c(=O)c1Cc1ccc(C(C)C)cc1`: 11% (active).
In the case of `CN1CCN(C(=O)C(=O)Nc2c3c(nn2-c2ccc(Cl)cc2)CSC3)CC1`, the survival was 72%.
The same measure for `COc1ccc(NC(=O)c2ccccc2NC(=O)c2ccco2)cc1`: 74%; for `Cc1cccc(N2CCN(C(c3nnnn3C3CCCC3)C(C)C)CC2)c1C` (stereo unspecified): 79%; for `Cc1ccc(N2CCN(Cc3nnc(-c4ccccc4F)o3)CC2)c(C)c1`: 22% (active).
Consider `O=C(COCc1cc(-c2ccc(F)cc2)on1)Nc1cc(Cl)cc(Cl)c1`, for which the survival is 144%.
Turning to `CC1CCN(S(=O)(=O)c2ccc3c(c2)N(CC(=O)O)C(=O)CO3)CC1`, the survival is 94%.
For `COc1cc2c(cc1OC)C(COc1ccc3c(C)cc(=O)oc3c1)N(C(=O)c1ccc(C)c(C)c1)CC2` (stereo unspecified) the value was 74%; for `CNC(=O)c1cc(Nc2nnc(-c3ccc(O)cc3)c3ccccc23)ccc1OC`, 170%; for `COc1cccc2c1Oc1ncccc1N(c1ccc(C(=O)NCc3ccccc3Cl)s1)C2`, 91%.
`Cc1nn(-c2ccccc2)c2c1N(CC(=O)N1CCN(c3ccc(F)cc3)CC1)C(=O)CS2`: the survival was 81%.
Turning to `O=C(CSc1nc(-c2cccs2)nc2cc(=O)[nH]n12)Nc1cccc(C(F)(F)F)c1`, the survival was 94%.
The same measure for `CCCCn1cnc2cc(NCc3ccccc3Cl)ccc21`: -16% (active); for `CCSc1ncc(Cl)c(C(=O)N2CCN(c3ccccc3OC)CC2)n1`: 76%.
For `O=C(NCCc1ccc(Cl)cc1)C(=O)NCC(c1ccco1)S(=O)(=O)c1ccc(Cl)cc1` (stereo unspecified) the value was 94%; for `COc1ccc(Cl)cc1NC(=O)Cn1nc(C(F)(F)F)c2c1CCCC2`, 35% (active).
The same measure for `Cc1c(C(=O)O)oc2c1-c1nn(Cc3ccc(Cl)cc3)cc1CC2`: 89%.
`Cc1ccc(N2C(=O)[C@@H]3CSC(c4ccc(Cl)cc4)N3C2=O)cc1` (stereo partly specified): the survival is 69%.
The same measure for `COc1ccc(NC(=O)C2CCN(S(=O)(=O)c3c(C)noc3/C=C/c3ccc(C)cc3)CC2)cc1Cl`: 82%; for `COc1ccc(NC(=O)c2ccco2)cc1NC(=O)COc1ccc(C)c(C)c1`: 49%; for `Cc1ccc2oc(-c3ccc(NC(=O)CCC(=O)O)cc3)nc2c1`: 86%.
The same measure for `CC(C)(C)C(=O)Nc1ccc(Cl)c(-c2nc3ccccc3[nH]2)c1`: 44%.
For `CCCC(=O)N1CC(=O)Nc2ccc(Cl)cc2C1c1ccccc1` (stereo unspecified) the value was 69%; for `Cc1ccc(-c2nc(CCNC(=O)C(=O)Nc3ccc(C)c(Cl)c3)cs2)cc1`, 60%; for `COCCOC(=O)C1=C(C)N=C2SCCC(=O)N2C1c1ccc(OCc2ccccc2)c(OC)c1` (stereo unspecified), 58%.
Regarding `COc1ccc(N(Cc2ccccc2)C(=O)c2nc(SC)ncc2Cl)cc1`, the survival was 99%.
For `COC(=O)c1c(SCC(=O)Nc2cc(C)cc(C)c2)[nH]c2ccccc2c1=O` the value was 39% (active); for `Cc1cccc(N2CCN(c3nc4ccc(C(=O)c5ccccc5)cc4n4cnnc34)CC2C)c1` (stereo unspecified), 76%.
Turning to `Cc1nn(-c2ccccc2)c2sc(C(=O)N(Cc3ccco3)C(C)C(=O)NC3CCCCC3)cc12` (stereo unspecified), the survival is 60% (active).
For `Cc1ccc(S(=O)(=O)N(CC(=O)Nc2cccnc2)c2cc(Cl)ccc2C)cc1` the value was 78%.
Consider `Fc1ccc(CNc2nc(-c3ccc(Cl)cc3)cc(C(F)(F)F)n2)cc1`, for which the survival was 12% (active).
The same measure for `CCc1ccc(C(=O)Nc2cccc(-c3nc4cc(C(C)C)ccc4o3)c2)cc1`: 41% (active).
Turning to `Cc1ccc(C(=O)Nc2cc(-c3nc4ncccc4o3)ccc2C)c(C)c1`, the survival was 98%.
For `CC(C)NC(=O)CSc1nc2ccccc2c(=O)n1Cc1ccc(C(=O)NC(C)C)cc1`, the survival is 105%.
For `COc1ccc2oc(-c3ccc(C)c(NC(=O)Cc4ccc(Cl)cc4)c3)nc2c1` the value was 151%.
The same measure for `CN(C)Cn1c(O)c(N=NC(=O)c2ccccc2)c2ccccc21`: 93%; for `CCOc1ccc(-n2nc(CO)c(C(=O)NCc3ccccn3)n2)cc1`: 53%; for `CCOC(=O)c1cc(-c2ccccc2)nn1Cc1ccccc1`: -12% (active).
For `CCc1ccccc1N1CC(c2nc3ccccc3n2CCC2CCCCC2)CC1=O` (stereo unspecified) the value was 10% (active).
In the case of `CCC1=Nc2cc(C(=O)NCc3ccc(C)cc3)ccc2Sc2ccc(C)cc21`, the survival was 78%.
The same measure for `Cc1ccc(Cn2c(Cc3ccccc3)nc3ccccc32)cc1`: -1% (active).
The same measure for `CCc1ccc(CNC(=O)Cn2nc(C)n3c(cc4cc(C)ccc43)c2=O)cc1`: 83%; for `Cc1ccc(-c2nc(CS(=O)(=O)CC(=O)NCc3ccccc3Cl)c(C)o2)cc1`: 56%.
On to `CC(=O)N1CCc2c(sc3c2c(=O)n(-c2ccccc2)c(=O)n3CC(=O)Nc2ccccc2C)C1`, for which the survival was 71%.
For `CCn1nnc2cc(C(=O)Nc3cccc(C)c3C)ccc21` the value was 72%; for `CCOc1ccc(CCNCc2c(C(=O)O)n(Cc3ccc(C)cc3)c3cc(OC)ccc23)cc1`, 58%; for `CC(=O)c1cccc(Nc2c3c(nc4nc(-c5cccs5)nn24)CCCC3)c1`, 95%.
The same measure for `COc1cccc(N2C(=O)CSC23C(=O)N(Cc2ccccc2F)c2ccccc23)c1` (stereo unspecified): 67%; for `COc1ccc(CNC(=O)Nc2ccc3c(c2)N(C)C(=O)c2ccccc2S3)cc1`: 112%; for `CC(C)Nc1nc2c(-c3cccc(Br)c3)nnn2c2ccccc12`: 69%.
The same measure for `O=C(CCC1N=C2c3ccccc3N=C(SCc3ccccc3Cl)N2C1=O)N1CCN(c2ccccc2)CC1` (stereo unspecified): 49% (active).
Turning to `CC(C)NC(=O)c1ccc(NC(=O)N2CCCCc3ccccc32)cc1`, the survival is 70%.
As to `Cc1ccc(Cl)cc1NC(=O)CSC1=Nc2ccccc2C2=NC(Cc3ccccc3)C(=O)N12` (stereo unspecified), the survival was 71%.
As for `COc1ccc2cc(C(=O)NCc3ccc4c(c3)CCN4C(=O)c3ccccc3)[nH]c2c1`, the survival is -1% (active).
The same measure for `Cc1ccc(CN(Cc2ccco2)C(=O)c2ccc(Cl)cc2Cl)cc1`: 53%; for `CCOc1ccccc1NC(=O)CSc1nc(-c2cccs2)cc(C(F)(F)F)n1`: 69%.
For `Cc1cccc(NC(=O)c2oc3ccccc3c2NC(=O)c2cc(=O)c3ccc(C)cc3o2)c1` the value was 28% (active).
The same measure for `COc1cc(OC)c(N(C)C(=O)c2cc3c(s2)-c2ccccc2OC3)cc1Cl`: 60%; for `COc1ccc(N=C2SC(C(=O)Nc3ccccc3)CC(=O)N2C)cc1` (stereo unspecified): 91%.
